Experimental data: the supplement of paper PMC10981050
Several values for one entry are separate records, joined by “and”; a condition that tells them apart may be missing. Identical values can stand only once. Counter-ions that a name gives are not always drawn.

Assays:
Experiment in all cases: cell viability relative to vehicle control; higher = less cytotoxic
Settings in all cases: 10 µM
[1] = test system: K562
Procedure, shortened: (§1)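 Screening covered the Selleck bioactive, kinase and epigenetic probe libraries, less identity-inconsistent compounds, on CRISPR-edited mutant clones and isogenic wild-type clones of four leukaemia lines. Cells, at 2000 per well in 50 µL medium, received a single 10 µM acoustically dispensed dose. After 48 h the supernatant was removed and CellTiter-Glo luminescence was read. Viability was analysed in Genedata Screener as percent of the on-plate vehicle control.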

[2] = test system: MARIMO
Procedure, shortened: as §1

[3] = test system: MOLM14
Procedure, shortened: as §1

[4] = test system: OCI-AML2
Procedure, shortened: as §1

SMILES	cell viability ([1]; SRSF2 genotype: SRSF2 P95H/wt)	cell viability ([1]; SRSF2 genotype: SRSF2 wt/wt)	cell viability ([2]; SRSF2 genotype: SRSF2 P95H/wt)	cell viability ([2]; SRSF2 genotype: SRSF2 wt/wt)	cell viability ([3]; SRSF2 genotype: SRSF2 P95H/wt)	cell viability ([3]; SRSF2 genotype: SRSF2 wt/wt)	cell viability ([4]; SRSF2 genotype: P95H/wt)	cell viability ([4]; SRSF2 genotype: wt/wt)
C[C@]12C=CC(=O)C=C1CC[C@H]1[C@@H]3C[C@@H](O)[C@](O)(C(=O)CO)[C@@]3(C)C[C@H](O)[C@@]12F [Triamcinolone (Aristocort)]	107%	106%	100%	108%	107%	98.3%	110%	122%
NS(=O)(=O)c1cc(Cl)c(Cl)c(S(N)(=O)=O)c1 [Dichlorphenamide (Diclofenamide)]	108% and 97%	95.9%	91.9%	102%	105%	99.6%	93.4%	103%
CC(C)(C)OC(=O)N[C@@H]1CCCC[C@H]1N [(1R,2R)-trans-N-Boc-1,2-cyclohexanediamine]	104% and 108%	98.6%	101%	104%	101%	105%	114%	104%
C[C@H]1C[C@@H]2[C@H]([C@@H](O)C[C@@]3(C)[C@H]2CC[C@]3(O)C(=O)CO)[C@@]2(C)C=CC(=O)C=C12 [Methylprednisolone]	100% and 106%	103%	110%	103%	95.8%	98.8%	99.8%	107%
CN1CCCN(C(=O)c2cccc(-c3ccc(/C=C4/C(=O)Nc5ccc(Cl)cc54)o3)c2)CC1	0.32%	0.41%	0.26%	0.37%	0.32%	0.29%	0.21%	0.42%
CS(=O)(=O)n1cc2c(n1)CN([C@H]1CO[C@H](c3cc(F)ccc3F)[C@@H](N)C1)C2 [Omarigliptin (MK-3102)]	98.3% and 102%	96.2%	99.2%	99.9%	101%	96.4%	101%	103%
CC(C)(Sc1cc(C(C)(C)C)c(O)c(C(C)(C)C)c1)Sc1cc(C(C)(C)C)c(O)c(C(C)(C)C)c1 [Probucol]	98.5% and 99.2%	102%	99.7%	105%	102%	105%	105%	103%
Cn1c(=O)c2c(ncn2CC(O)CO)n(C)c1=O (centres undefined) [Dyphylline (Dilor)]	101% and 102%	100%	94.9%	105%	97.8%	101%	95%	102%
CC1=C(/C=C/C(C)=C/C=C/C(C)=C/C=C/C=C(C)/C=C/C=C(C)/C=C/C2=C(C)CCCC2(C)C)C(C)(C)CCC1 [Beta Carotene]	100% and 103%	92%	93.3%	101%	93.8%	98%	98.3%	105%
C[C@H]1O[C@@H](O[C@H]2CC[C@@]3(C)[C@@H](CC[C@]4(C)[C@@H]3C=CC3=C5CC(C)(C)CC[C@]5(CO)[C@@H](O)C[C@]34C)[C@]2(C)CO)[C@H](O[C@@H]2O[C@H](CO)[C@@H](O)[C@H](O)[C@H]2O)[C@@H](O[C@@H]2O[C@H](CO)[C@@H](O)[C@H](O)[C@H]2O)[C@H]1O [Buddlejasaponin IVb]	96.5% and 97%	97.8%	98.4%	108%	98.3%	102%	101%	106%
CC[C@H](Nc1ncnc2[nH]cnc12)c1oc2ccccc2c(=O)c1-c1cccc(F)c1 [Tenalisib (RP6530)]	101% and 96%	98.2%	95.2%	100%	82.4%	84.4%	84.8%	87.5%
COc1cc2ncc(-c3ccccc3)nc2cc1OC [Tyrphostin AG 1296 (AG 1296)]	90.3% and 94.9%	93%	81.5%	82.2%	48.2%	56%	69.5%	65.6%
O=C(O)c1cc(O)cc(Cl)c1 [3-chloro-5-hydroxybenzoic Acid]	104% and 101%	103%	96.3%	95.1%	105%	107%	96.9%	109%
COc1cc(C(=O)NS(=O)(=O)c2ccccc2C)ccc1Cc1cn(C)c2ccc(NC(=O)OC3CCCC3)cc12 [Zafirlukast (Accolate)]	97.3% and 96.5%	92.8%	96%	110%	94.3%	97%	94.4%	104%
COc1ccc2ccc(=O)oc2c1CC=C(C)C [Osthole (Osthol)]	97.5% and 91.7%	90.1%	94.2%	93.2%	88.7%	94.3%	93.2%	95.5%
C=CCc1ccc(OC(C)=O)c(OC)c1 [Eugenyl acetate]	85.8% and 88%	86%	89.7%	90.4%	93.2%	90.1%	91.1%	91.6%
O=C(O)[C@@]1(CCCCCCOc2ccc(Cl)cc2)CO1 [Etomoxir (Na salt)]	113% and 110%	115%	104%	110%	106%	108%	107%	96.8%
COc1ccc([C@@H]2CC(=O)c3c(O)cc(O[C@@H]4O[C@H](CO[C@@H]5O[C@@H](C)[C@H](O)[C@@H](O)[C@H]5O)[C@@H](O)[C@H](O)[C@H]4O)cc3O2)cc1O [Hesperidin]	105% and 115%	111%	107%	109%	109%	113%	112%	97.2%
